Laboratory results: PubChem BioAssay AID2642 (Johns Hopkins Ion Channel Center, 2010)
Out of some 310,000 compounds screened, about 3,900 (1.3%) were called active.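 How the source made its calls: active means compounds whose thallium flux B-score, printed positive for inhibition, exceeds three library SD while starting fluorescence stays within three; inactive means the rest.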 The sample as a whole holds a higher share of actives than the screen did.

Each molecule was assayed against Potassium voltage-gated channel subfamily KQT member 1 (Homo sapiens) (UniProt P51787) (assay: KCNQ1 potassium current blockers – cell-based, thallium flux, high-throughput, primary screen (AID 2642;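 further: channel opened by potassium depolarization with thallium stimulus after 20 min compound exposure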)). Conditions: CHO-K1 KCNQ1, FluxOR thallium flux fluorescence, at 10 µM; hits give high values.
Potassium voltage-gated channel subfamily KQT member 1 (Homo sapiens), sequence (P51787 whole entry, looked up): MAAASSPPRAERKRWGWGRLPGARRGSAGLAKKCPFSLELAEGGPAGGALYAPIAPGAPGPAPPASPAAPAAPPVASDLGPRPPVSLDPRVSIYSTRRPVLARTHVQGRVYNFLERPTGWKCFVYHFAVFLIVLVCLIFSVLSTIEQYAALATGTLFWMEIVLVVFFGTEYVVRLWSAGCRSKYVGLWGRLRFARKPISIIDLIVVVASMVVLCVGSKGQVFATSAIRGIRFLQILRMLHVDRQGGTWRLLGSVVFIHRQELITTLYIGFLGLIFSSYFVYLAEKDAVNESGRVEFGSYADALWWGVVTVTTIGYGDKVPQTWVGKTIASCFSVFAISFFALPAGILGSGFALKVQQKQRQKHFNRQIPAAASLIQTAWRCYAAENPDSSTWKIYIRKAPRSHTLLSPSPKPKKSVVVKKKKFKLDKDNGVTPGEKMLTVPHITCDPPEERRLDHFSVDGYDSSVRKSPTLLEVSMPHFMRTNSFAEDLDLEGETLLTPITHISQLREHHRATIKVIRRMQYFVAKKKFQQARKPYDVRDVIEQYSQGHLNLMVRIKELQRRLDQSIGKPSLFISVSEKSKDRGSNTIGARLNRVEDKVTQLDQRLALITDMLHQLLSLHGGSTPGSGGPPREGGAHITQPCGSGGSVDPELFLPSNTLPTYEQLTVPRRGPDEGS

Question: How did the B-score turn out when CCNC(=S)N(CCN(CC)CC)Cc1cc2cc3c(cc2[nH]c1=O)OCO3 was run?
Answer: inactive

Question: Which B-score does the source give for Fc1cccc(Cl)c1CSc1ccc(-c2ccco2)nn1 here?
Answer: inactive

Question: With Cc1cccc(NC(=S)Nc2ccc3cn[nH]c3c2)c1 as the molecule, how does the B-score read?
Answer: inactive

Question: Which B-score does the source give for COc1ccc2c3c(c(=O)oc2c1OCC(=O)C(C)(C)C)CCCC3 here?
Answer: inactive

Question: COCCn1c(N)c(NCc2ccccc2)c(=O)[nH]c1=O was tested. Which B-score did it give?
Answer: inactive

Question: Which B-score does the source give for COCCNC(=O)C(c1ccc(O)cc1)N(C(=O)CCC(=O)Nc1nccs1)c1ccc(C)cc1 (stereo not drawn) here?
Answer: inactive

Question: With CCC(C)NC(=O)CN(C1CCCCC1)S(C)(=O)=O (stereo not drawn) as the molecule, how does the B-score read?
Answer: inactive

Question: For O=C(COC(=O)/C=C/c1cccs1)NC1CCCCC1, which B-score is on record?
Answer: inactive

Question: Which B-score does the source give for Cc1cccc(NC(=S)NC23CN4CN(CN(C4)C2)C3)c1 here?
Answer: inactive

Question: For C=CCn1c(-c2sc(-c3ccccc3)nc2C)n[nH]c1=S, which B-score is on record?
Answer: inactive

Question: How did the B-score turn out when CCN(C(=O)COc1ccc(C(=O)c2ccccc2)cc1)c1ccccc1 was run?
Answer: inactive

Question: With CCCCN(CC)CCNC(=O)CCNC(=O)Cn1ccc2ccccc2c1=O as the molecule, how does the B-score read?
Answer: inactive

Question: Which B-score does the source give for Cc1ccc(N(CC(=O)Nc2cccc(N(C)S(C)(=O)=O)c2)S(C)(=O)=O)cc1 here?
Answer: inactive

Question: How did the B-score turn out when Cc1ccccc1Cn1c(=O)[nH]c2ccccc21 was run?
Answer: inactive

Question: Which B-score does the source give for CCSc1nsc(NC(=O)Nc2cccc(C(C)=O)c2)n1 here?
Answer: 10 (active)

Question: Cc1ccc(-c2noc(CN3CCN(Cc4ccccc4)CC3)n2)cc1 was tested. Which B-score did it give?
Answer: inactive

Question: CCn1cc(CNC(=O)c2cc([N+](=O)[O-])c(C)c([N+](=O)[O-])c2)cn1 was tested. Which B-score did it give?
Answer: inactive

Question: O=C(CSc1nnc(SCc2ccc(F)cc2)s1)Nc1ccc(C(=O)O)cc1 was tested. Which B-score did it give?
Answer: inactive

Question: For CC(=O)c1ccccc1OCc1ccc(C(=O)c2ccccc2)cc1, which B-score is on record?
Answer: 9 (active)

Question: For CC(=O)NCC(=O)NC1CCCc2c1cnn2-c1ccccc1F (stereo not drawn), which B-score is on record?
Answer: inactive

Question: With N#Cc1c(NC(=O)CCCN2C(=O)c3ccccc3C2=O)oc(-c2ccccc2)c1-c1ccccc1 as the molecule, how does the B-score read?
Answer: 6 (active)

Question: For CNC(=S)N1N=C(c2ccccc2)CC1c1ccc(Br)cc1 (stereo not drawn), which B-score is on record?
Answer: inactive

Question: Which B-score does the source give for CCOc1ccc(CN2CCN(CCCc3ccccc3)C(CCO)C2)cc1 (stereo not drawn) here?
Answer: inactive

Question: Which B-score does the source give for CC(NCC(=O)Nc1cc(Cl)cc(Cl)c1)c1ccccc1 (stereo not drawn) here?
Answer: inactive

Question: For CC1Cc2ccccc2N1S(=O)(=O)c1c(N)n(C)c(=O)n(C)c1=O (stereo not drawn), which B-score is on record?
Answer: inactive

Question: How did the B-score turn out when N#C/C(=C/c1ccc(N2CCOCC2)o1)C(=O)N1CCOCC1 was run?
Answer: inactive

Question: O=C(CN1C(=O)NC2(CCCC2)C1=O)OCCOc1ccc(F)cc1 was tested. Which B-score did it give?
Answer: inactive

Question: COc1ccc(S(=O)(=O)NCCCCOc2ccc(Cl)cc2)cc1 was tested. Which B-score did it give?
Answer: 9 (active)

Question: For COc1ccc(C(=O)NC2CCCc3c2cnn3-c2cccc(C)c2C)c(OC)n1 (stereo not drawn), which B-score is on record?
Answer: 11 (active)

Question: With O=C(CNS(=O)(=O)c1ccccc1)NCC(=O)OCc1ccccc1F as the molecule, how does the B-score read?
Answer: inactive

Question: Which B-score does the source give for Cc1nc2ccc(C(=O)N3CCN(c4ccccc4)CC3)cc2s1 here?
Answer: inactive

Question: For CCCNC(=O)c1ccc(N2CCC3(CC2)CC(c2cccc(Br)c2)=NO3)c(NC(=O)c2ccco2)c1, which B-score is on record?
Answer: 6 (active)

Question: How did the B-score turn out when COc1ccc(-c2csc3ncnc(N4CCN(S(=O)(=O)c5ccccc5C#N)CC4)c23)cc1 was run?
Answer: inactive

Question: For Cc1c(C(=O)NCCCc2ccccc2)cccc1[N+](=O)[O-], which B-score is on record?
Answer: inactive

Question: For O=C(CCN1c2ccccc2Sc2ccccc21)Nc1ccccc1, which B-score is on record?
Answer: 12 (active)

Question: With Cc1ccc(-c2nc(-c3cccnc3)sc2CC(=O)Nc2ccc(C)c(Cl)c2)cc1 as the molecule, how does the B-score read?
Answer: 11 (active)

Question: With COc1ccc(NC(=O)CNC(=O)Cn2ccc3ccccc3c2=O)c(OC)c1 as the molecule, how does the B-score read?
Answer: inactive

Question: CCCCSc1nc2ccccc2[nH]1 was tested. Which B-score did it give?
Answer: inactive

Question: For Cc1nn2c(c1-c1ccccc1)N=C(c1ccco1)CC2c1ccccc1 (stereo not drawn), which B-score is on record?
Answer: inactive

Question: How did the B-score turn out when O=C(NCc1ccncc1)NC12CC3CC(CC(C3)C1)C2 was run?
Answer: inactive

Question: Which B-score does the source give for Cc1ccc(OC(=O)c2cncc(Br)c2)c(C)c1 here?
Answer: inactive

Question: How did the B-score turn out when CCOC(=O)C1CCN(c2ncnc3c2c(-c2ccccc2)cn3-c2ccc(C)cc2)CC1 was run?
Answer: inactive

Question: With Cc1nn(CC(=O)NCCc2ccccc2)c(=O)c2cc3occc3n12 as the molecule, how does the B-score read?
Answer: inactive

Question: With CC(NC(=O)c1cc(=O)[nH]c2ccccc12)c1ccc(F)cc1F (stereo not drawn) as the molecule, how does the B-score read?
Answer: inactive

Question: With CCc1ccc(NC(=O)N2CCc3ccccc3C2)cc1 as the molecule, how does the B-score read?
Answer: inactive

Question: How did the B-score turn out when O=C(/C=C/Sc1ncn[nH]1)c1ccc(Cl)cc1 was run?
Answer: 7 (active)

Question: How did the B-score turn out when CCOC(=O)c1sc(=NC(=O)c2ccc(Br)cc2)n(C)c1C was run?
Answer: inactive

Question: For CCC(C(=O)OCC(=O)Nc1ccc(C(=O)Nc2ccc(OC)cc2)cc1)c1ccccc1 (stereo not drawn), which B-score is on record?
Answer: inactive

Question: Which B-score does the source give for CC1(C)CC(=O)C=C(N2CCCC2)C1 here?
Answer: inactive

Question: For Cc1nc(Nc2ccc3c(c2)OCCO3)c2nnn(Cc3ccccc3Cl)c2n1, which B-score is on record?
Answer: 7 (active)

Question: Which B-score does the source give for CCN(CC)CCN(C(=O)c1cc(Cl)sc1Cl)c1nc2cc3c(cc2s1)OCO3 here?
Answer: 7 (active)

Question: Which B-score does the source give for COc1ccc(OC)c(Nc2nc3ccccc3n3cnnc23)c1 here?
Answer: inactive

Question: Which B-score does the source give for CSC1=N/C(=C\C=C\c2cccs2)C(=O)S1 here?
Answer: inactive
